Source: PubChem BioAssay (National Center for Advancing Translational Sciences (NCATS))
KB-V1 MDR tox: KB-V1 MDR subline cytotoxicity; KB-V1 MDR cells viability, CellTiter-Glo, 72 h; 3.4% of 400,000 active; Potency, µM (titrated, usually from 46.1 µM), usual class: cytotoxic; note: nearly all actives have a fitted effect of over 60% in size
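qHTS viability screen in drug-selected KB-V1 MDR cells: 72 h compound treatment at 37 degrees C, ATP luminescence end point.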
HT1080 IDH1KD tx: toxicity to HT-1080 IDH1 knockdown cells (counter line); HT-1080 IDH1 knockdown viability, ATP luminescence, 48 h; Potency, µM (doses to about 46.1 µM), hits mostly cytotoxic; 2% of 360,000 active; AID 686971
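Luminescent ATP read-out (CellTiter-Glo, 10 min at room temperature) after 48 h compound exposure at 37 °C gave viability of IDH1-knockdown HT-1080 cells. Activity was normalised to DMSO and cell-free wells, then fitted as concentration-response curves.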
HT1080NT lethal: kills 2HG-producing HT-1080-NT fibrosarcoma cells | HT-1080-NT fibrosarcoma viability, CellTiter-Glo ATP luminescence, 48 h | Potency, µM (doses to about 46.1 µM), actives largely listed as cytotoxic | 1.6% of 360,000 active | AID 686970;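 note: NT is the 2HG producing partner of a matched IDH1 knockdown line; nearly all actives have a fitted effect of over 55% in size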
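Fibrosarcoma NT cells, 750 per well in 5% FBS RPMI, were exposed to compound for 48 hours. Viability: CellTiter-Glo luminescence.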
KB-3-1 cytotox: kills parental KB-3-1 adenocarcinoma cells | AID 1347075 | 1.4% of 400,000 active | KB-3-1 viability, CellTiter-Glo ATP luminescence, 72 h | Potency, µM (highest dose often 46.1 µM), most hits filed as cytotoxic; note: nearly all actives have a fitted effect of over 60% in size
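Using CellTiter-Glo luminescence, growth of non-resistant KB-3-1 adenocarcinoma cells is assessed 72 h after pin-tool compound addition at 37 °C. Normalized responses across the concentration series yield fitted curves.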
Large screens that a line does not name were inactive; ! = not active in a repeat. An excerpt weighted towards active compounds, which were near 5.7% of everything screened. Calls come from the whole dose curve; as a rule, active = well fitted curve in the direction sought with a large enough effect; inconclusive = small, poorly fitted or top-dose-only effect, or another doubt; inactive = no such curve, though single readings can be large; an effect the other way counts as inactive or inconclusive.

CCC(=O)N1CCc2cc(S(=O)(=O)NC(Cc3ccccc3)C(=O)NCc3ccc(F)cc3)ccc21 (stereo not drawn)	none (no result: HT1080 IDH1KD tx, HT1080NT lethal)
Cc1cccc(NC(=S)NNC(=O)c2csc3c2CCC(C)C3)c1 (stereo not drawn)	KB-V1 MDR tox 23µM, HT1080 IDH1KD tx inconclusive
CCOc1ccc(CN2C(=O)c3ccccc3Sc3ccc(C(=O)NC4CCC(C)CC4)cc32)cc1 (stereo not drawn)	none (no result: HT1080 IDH1KD tx, HT1080NT lethal)
COc1ccc(C2CC(c3ccccc3)=NN2C(=O)CN2CCN(Cc3ccccc3)CC2)cc1 (stereo not drawn)	KB-V1 MDR tox 23.1µM, KB-3-1 cytotox inconclusive
CCCOc1cc(C)c(S(=O)(=O)NCCOC)cc1C	KB-V1 MDR tox 18µM
OCCN1CCN(CC/C=C2/c3ccccc3CSc3ccccc32)CC1	none
CCOC(=O)Cc1csc(NC(=O)c2ccc(Cl)s2)n1	KB-3-1 cytotox inconclusive
Cc1cccc(N(CC(=O)Nc2ccc(F)cc2)S(C)(=O)=O)c1	KB-V1 MDR tox 16µM
CC(=O)c1cc(C#N)c(SCc2ccccc2C#N)nc1C	KB-V1 MDR tox 10µM, HT1080 IDH1KD tx inconclusive, HT1080NT lethal inconclusive, KB-3-1 cytotox 16µM
Clc1ccc(-n2nnnc2-c2ccccc2)cc1	none
O=C1CSC2(C(=O)N(Cc3cccc(C(F)(F)F)c3)c3ccccc32)N1c1ccc(F)c(F)c1 (stereo not drawn)	KB-3-1 cytotox inconclusive (no result: HT1080 IDH1KD tx, HT1080NT lethal)
O=C(N/N=C/c1cn(-c2ccccc2)nc1-c1cccs1)c1ccc(Cl)cc1	KB-V1 MDR tox 15µM, KB-3-1 cytotox inconclusive
Cc1c(/C=N/NC(=O)c2ccc(O)cc2)c2ccccn2c1C(=O)c1ccc(F)cc1	KB-V1 MDR tox 18.4µM, HT1080 IDH1KD tx inconclusive, HT1080NT lethal inconclusive, KB-3-1 cytotox inconclusive
CC(C)C(=O)Nc1ccc(/C=C2\C=Cc3ccccc32)cc1	none (no result: HT1080 IDH1KD tx, HT1080NT lethal)
N#C/C(=C/c1cn(-c2ccccc2)nc1-c1cccc(OCc2ccccc2)c1)C(=O)NCCCn1ccnc1	KB-V1 MDR tox 9.2µM, HT1080 IDH1KD tx inconclusive
COCCCN1C(=O)c2oc3ccccc3c(=O)c2C12C(=O)N(C)c1ccccc12 (stereo not drawn)	none (no result: HT1080 IDH1KD tx, HT1080NT lethal)
CC1Cc2ccccc2N1C(=O)c1cc2sccc2n1Cc1ccc(F)cc1 (stereo not drawn)	KB-V1 MDR tox 21µM, KB-3-1 cytotox inconclusive
COCc1nnc(NC(=O)C2CCN(C(=O)c3ccccc3)CC2)s1	none (no result: HT1080 IDH1KD tx, HT1080NT lethal)
O=C(NCCc1ccccc1Cl)c1sc2ncccc2c1-n1cccc1	none (no result: HT1080 IDH1KD tx, HT1080NT lethal)
CC(=O)C1CCC2C3CC=C4CC(SC(=N)N)CCC4(C)C3CCC12C (stereo not drawn)	KB-V1 MDR tox 23.1µM, HT1080 IDH1KD tx inconclusive, HT1080NT lethal inconclusive, KB-3-1 cytotox inconclusive
COc1cccc(-n2nnnc2S(C)(=O)=O)c1	KB-V1 MDR tox inconclusive, HT1080 IDH1KD tx 7.3µM, HT1080NT lethal inconclusive, KB-3-1 cytotox inconclusive
O=C(Nc1ccc(NC(=O)c2cccs2)cc1)c1ccc2c(c1)OCO2	HT1080 IDH1KD tx 12µM, HT1080NT lethal inconclusive
Cc1cccc(N2C(=O)CSC23C(=O)N(Cc2cccc(F)c2)c2ccccc23)c1 (stereo not drawn)	KB-V1 MDR tox 15µM, KB-3-1 cytotox inconclusive (no result: HT1080 IDH1KD tx, HT1080NT lethal)
Cc1nn(CC(=O)Nc2ccc(Cl)c(S(=O)(=O)N(C)C)c2)c(C)c1[N+](=O)[O-]	KB-V1 MDR tox 20.6µM
COc1ccc2cc3cc(C(=O)NC(C)C)oc3nc2c1	KB-V1 MDR tox 2.3µM
CCCCC[C@H]1CN(CCCC)C(=O)[C@@H]1CC(=O)NCc1ccc(OC)cc1	KB-V1 MDR tox inconclusive
Cc1ccc(-c2c(C(=O)NCc3ccc(F)cc3)oc(=O)c3ccccc23)cc1	KB-V1 MDR tox 16.4µM!
O=C(Nc1ncccn1)C1c2ccccc2Oc2ccccc21	KB-V1 MDR tox inconclusive
COc1cc(OC)cc(-n2c(=O)c3ccccc3n(CC(=O)NCCc3ccc(OC)c(OC)c3)c2=O)c1	KB-V1 MDR tox inconclusive (no result: HT1080 IDH1KD tx, HT1080NT lethal)
COc1ccc(NC(=O)C(C)N2C(=O)c3ccccc3C2=O)cc1S(=O)(=O)N1CCOCC1 (stereo not drawn)	KB-V1 MDR tox inconclusive
O=C(NCCC1CCCCN1S(=O)(=O)c1cccs1)C(=O)NCc1ccccc1 (stereo not drawn)	KB-V1 MDR tox 15µM, KB-3-1 cytotox inconclusive
c1ccc(CN2CCC(Nc3ncnc4sccc34)CC2)cc1	HT1080 IDH1KD tx inconclusive
CN(CC(=O)Nc1ccc(N2CCOCC2)cc1)C(=O)CCc1cc(C(C)(C)C)c(O)c(C(C)(C)C)c1	KB-V1 MDR tox 3.66µM
CCOc1ccc(Br)cc1C1C(C(=O)Nc2ccccc2OC)=C(C)Nc2nnnn21 (stereo not drawn)	none (no result: HT1080 IDH1KD tx, HT1080NT lethal)
Cn1c(=O)c2c(nc(CN3CCN(c4ccccc4)CC3)n2Cc2ccccc2Cl)n(C)c1=O	KB-V1 MDR tox 8.2µM, KB-3-1 cytotox inconclusive
O=C(NCCC1CCCCN1S(=O)(=O)c1cccs1)C(=O)Nc1ccc(F)cc1 (stereo not drawn)	KB-V1 MDR tox inconclusive, HT1080 IDH1KD tx inconclusive, KB-3-1 cytotox inconclusive
COc1ccc(C(c2sc3ncnn3c2O)N2CC(C)OC(C)C2)cc1OC (stereo not drawn)	KB-3-1 cytotox inconclusive
Cc1nc([N+](=O)[O-])cn1CC(O)c1ccc2c(c1)OCCCO2 (stereo not drawn)	none (no result: HT1080 IDH1KD tx, HT1080NT lethal)
CCOC(=O)C1CCN(c2nc(C)nc3c2oc2ccccc23)CC1	none
O=C(NCc1ccco1)c1cc2sccc2n1Cc1ccccc1	KB-V1 MDR tox 16µM, HT1080 IDH1KD tx inconclusive, HT1080NT lethal inconclusive
COc1cc2c(C(=O)N3CCN(c4ccc(C)cc4)C(C)C3)cn(CC(C)C)c(=O)c2cc1OC (stereo not drawn)	none (no result: HT1080 IDH1KD tx, HT1080NT lethal)
COc1cc(CNC2CCCC2)cc(Cl)c1OCc1ccccc1F	KB-V1 MDR tox 23µM, HT1080 IDH1KD tx 13µM, HT1080NT lethal inconclusive
Cc1oc(-c2ccc(Cl)cc2)nc1Cn1c(=O)cc(C)c2c(C)nn(-c3ccccc3)c21	none (no result: HT1080 IDH1KD tx, HT1080NT lethal)
